Measurements reported in the supplement of paper PMC12339681.
Counter-ions that a name gives are not always drawn.

system: PBMC-derived induced microglia-like cells (piMGLC); experiment: synaptosome phagocytic index relative to DMSO control (fraction of DMSO); higher = more phagocytosis; conditions: concentration: 10 uM (2 uM for compounds listed in Table S2); pretreatment time: 24 h; assay time: 3 h

| Compound | synaptosome phagocytic index |
| --- | --- |
| Cc1cnc(-c2cc(N3CCN(C(=O)CCS(C)(=O)=O)CC3)ncc2Cl)c(C)c1 | 0.665 |
| COc1ccc(C[C@@H]2c3cc(OC)c(OC)cc3CC[N@+]2(C)CCC(=O)OCCCCCOC(=O)CC[N@@+]2(C)CCc3cc(OC)c(OC)cc3[C@H]2Cc2ccc(OC)c(OC)c2)cc1OC [Cisatracurium_(besylate)] | 0.726 |
| CC[C@@]1(O)C(=O)OCc2c1cc1n(c2=O)Cc2cc3c(CN(C)C)c(O)ccc3nc2-1 [Topotecan_(Hydrochloride)] | 0.354 |
| C#Cc1cccc(Nc2ncnc3cc(OCCOC)c(OCCOC)cc23)c1 [Erlotinib_(Hydrochloride)] | 0.391 |
| CCC(C)C(N)C(=O)NCCN1CCOCC1 (stereo unspecified) [LM11A-31_(dihydrochloride)] | 0.844 |
| Oc1c(I)cc(Cl)c2cccnc12 [Clioquinol] | 0.393 |
| C[C@]12CCCN1CC1=NNC(=O)c3cc(F)cc4[nH]c2c1c34 [Pamiparib] | 0.861 |
| CCN1CCN(C(=O)N[C@@H](C(=O)N[C@@H]2C(=O)N3[C@@H]2SC(C)(C)[C@@H]3C(=O)O)c2ccccc2)C(=O)C1=O [Piperacillin_(sodium)] | 1.13 |
| CC1CCN(CC[C@H]2CCCN2S(=O)(=O)c2cccc(O)c2)CC1 | 0.817 |
| O=C(O)CCCc1ccccc1 [Sodium_4-phenylbutyrate] | 0.996 |
| NCC(=O)CCC(=O)O [5-Aminolevulinic_acid_(hydrochloride)] | 0.444 |
| COc1cc2ncnc(Nc3cccc(Cl)c3F)c2cc1OC(=O)N1CCN(C)C[C@H]1C [Zorifertinib] | 0.285 |
| CC1(C)S[C@@H]2[C@H](NC(=O)[C@H](N)c3ccc(O)cc3)C(=O)N2[C@H]1C(=O)O [Amoxicillin_(trihydrate)] | 0.942 |
| CCCCCOC(=O)Nc1nc(=O)n([C@@H]2O[C@H](C)[C@@H](O)[C@H]2O)cc1F [Capecitabine] | 0.837 |
| CCc1c2c(nc3ccc(OC(=O)N4CCC(N5CCCCC5)CC4)cc13)-c1cc3c(c(=O)n1C2)COC(=O)[C@]3(O)CC [Irinotecan] | 0.692 |
| Fc1ccc(-c2c3cccc(C(F)(F)F)c3nn2Cc2ccc(F)cc2Cl)cc1 | 0.581 |
| CC(=O)Nc1cccc(-n2c(=O)n(C3CC3)c(=O)c3c(Nc4ccc(I)cc4F)n(C)c(=O)c(C)c32)c1 [Trametinib] | 0.637 |
| COc1ccc2[nH]cc(CCNC(C)=O)c2c1 [Melatonin] | 0.577 |

| Compound | synaptosome phagocytic index |
| --- | --- |
| O=C1NC(=O)C(c2ccccc2)(c2ccccc2)N1 [Phenytoin] | 1.12 |
| CCN(CC)CC(=O)Nc1c(C)cccc1C [Lidocaine] | 0.907 |
| CN1CCN(c2cc(-c3ccncc3)c(-c3ccc4ccccc4c3)nn2)CC1 | 0.903 |
| CNCCC(Oc1ccc(C(F)(F)F)cc1)c1ccccc1 (stereo unspecified) [Fluoxetine_(hydrochloride)] | 0.69 |
| Nc1nc(=O)[nH]cc1F [Flucytosine] | 0.853 |
| CC[C@H](NC(=O)c1c(C)c(-c2ccccc2)nc2ccccc12)c1ccccc1 | 0.907 |
| COCCOC(=O)C1=C(C)NC(C)=C(C(=O)OC(C)C)C1c1cccc([N+](=O)[O-])c1 (stereo unspecified) [Nimodipine] | 0.85 |
| CC[C@H](COc1cccnc1C1CCN(C(=O)[C@@H](Cc2ccc(Cl)cc2Cl)NC(=O)N2CCCC2)CC1)N1CCCC1 | 0.292 |
| O=C1Cc2cc(CCN3CCN(c4nsc5ccccc45)CC3)c(Cl)cc2N1 [Ziprasidone_(hydrochloride_monohydrate)] | 0.51 |
| O=C1CCc2ccc(OCCCCN3CCN(c4cccc(Cl)c4Cl)CC3)cc2N1 [Aripiprazole] | 0.885 |
| O=c1ncn2nc(Sc3ccc(F)cc3F)ccc2c1-c1c(Cl)cccc1Cl [Neflamapimod] | 0.984 |
| OCCN1CCN(CCCN2c3ccccc3Sc3ccc(Cl)cc32)CC1 [Perphenazine] | 0.197 |
| CCCN(CCc1cccs1)[C@H]1CCc2c(O)cccc2C1 [Rotigotine] | 0.995 |
| NC(=O)c1ccc(OCCCN2CC3CCCC3C2)cc1 (stereo unspecified) | 0.933 |
| CCN1CCCC1CNC(=O)c1cc(S(N)(=O)=O)ccc1OC (stereo unspecified) [Sulpiride] | 0.571 |
| COc1cc(C(C)=O)ccc1OCCCN1CCC(c2noc3cc(F)ccc23)CC1 [Iloperidone] | 0.853 |
| CN(C)CCCN1c2ccccc2CCc2ccccc21 [Imipramine_(hydrochloride)] | 0.863 |
| CC(C)(S)[C@@H](N)C(=O)O [Penicillamine] | 0.328 |
